PvdQ acylase: P. aeruginosa PvdQ acylase inhibitors, primary screen, biochemical, fluorescence, plate reader and imaging, single point | inhibition, % at 10 µM | hit rate 0.063% among 340,000 | purified PvdQ acylase; in the data active means inhibition above about 30%, passing the limit was not always enough
PDI turbidity: inhibitors of human PDI, primary screen, biochemical, turbidity, single point, plate reader | Protein disulfide-isomerase (Homo sapiens), P07237 | PDI insulin aggregation turbidity, A650, 90 min | inhibition, % at 10 µM | hit rate 0.052% among 350,000;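 active means mean inhibition across replicates of 30% or more, whatever share of single replicates reach that level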
Rtt109 Vps75: inhibitors of C. albicans Rtt109/Vps75 HAT, primary screen, biochemical, ThioGlo CoA-SH fluorescence, plate reader; Histone acetyltransferase RTT109 (Candida albicans (strain SC5314 / ATCC MYA-2876)), …; inhibition, % at 34.9 µM; purified Rtt109/Vps75, 4 h; hit rate 0.16% among 330,000;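 active means inhibition of at least 50% in every replicate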
Target sequence (Q5AAJ8 whole entry, looked up): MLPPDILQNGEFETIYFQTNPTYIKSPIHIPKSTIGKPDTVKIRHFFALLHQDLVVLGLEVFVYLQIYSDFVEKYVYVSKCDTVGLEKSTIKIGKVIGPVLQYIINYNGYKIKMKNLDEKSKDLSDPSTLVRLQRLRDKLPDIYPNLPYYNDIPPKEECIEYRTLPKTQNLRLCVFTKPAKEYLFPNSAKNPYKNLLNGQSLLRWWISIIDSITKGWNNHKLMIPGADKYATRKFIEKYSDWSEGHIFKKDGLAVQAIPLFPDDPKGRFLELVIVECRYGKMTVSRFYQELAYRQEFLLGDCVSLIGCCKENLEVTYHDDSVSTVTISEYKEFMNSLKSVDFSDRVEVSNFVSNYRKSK
Efflux pump mplx: inhibitors of Candida efflux pumps in yeast, primary screen, S. cerevisiae, Nile Red, multiplex | S. cerevisiae Candida pump triplex | inhibition, % at 10 µM | hit rate 0.44% among 330,000 | AID 485275, 2010;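 active means plate passing quality check with inhibition over a set limit, or well fluorescence over plate mean plus 4 SD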;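 further: Nile Red retained in pooled yeast measured as flow cytometry median fluorescence; higher means more Nile Red kept so more efflux inhibition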
ERp5 block: inhibitors of ERp5-driven insulin aggregation, primary screen, biochemical, turbidity, absorbance 650 nm, single point. inhibition, % at 9.99 µM. AID 651711, 2012. 90 min. hit rate 0.05% among 350,000;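 active means mean replicate inhibition above about 25%, with every replicate also reaching it, limit read from the data, passing the limit was not always enough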
Target sequence (Q15084 whole entry, looked up): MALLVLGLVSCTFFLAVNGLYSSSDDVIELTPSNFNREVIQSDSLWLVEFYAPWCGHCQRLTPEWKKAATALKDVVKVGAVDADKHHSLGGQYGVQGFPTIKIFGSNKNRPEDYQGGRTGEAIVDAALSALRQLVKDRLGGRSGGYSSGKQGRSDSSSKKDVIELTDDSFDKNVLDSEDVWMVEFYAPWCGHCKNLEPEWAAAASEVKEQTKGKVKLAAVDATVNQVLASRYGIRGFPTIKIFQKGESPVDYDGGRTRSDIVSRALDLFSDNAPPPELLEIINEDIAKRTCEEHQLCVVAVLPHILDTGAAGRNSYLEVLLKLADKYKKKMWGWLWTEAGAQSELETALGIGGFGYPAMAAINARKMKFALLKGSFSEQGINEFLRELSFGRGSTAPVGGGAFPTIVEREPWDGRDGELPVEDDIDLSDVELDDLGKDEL
Large screens that a line does not name were inactive; ! = repeats disagree. The list is not random: actives were taken first. Their share in the collection is about 0.54%.

N#Cc1ccc(S(=O)(=O)N2CCc3[nH]c4ccc(F)cc4c3C2)cc1	Rtt109 Vps75 54
Cc1cc(NC(=O)c2ccc([N+](=O)[O-])cc2Cl)no1	PvdQ acylase 40
O=C1C=C(c2ccccc2)OC(c2ccccc2)O1 (stereo not given)	PvdQ acylase 47
COc1ccc2c3c(n(C)c2c1)[C@@H](CO)N(Cc1cccnc1)CC31CCN(C(=O)c2cccnc2)CC1	none (no result: PvdQ acylase, PDI turbidity, Rtt109 Vps75, Efflux pump mplx)
O=C(C[C@H]1CC[C@H]2[C@@H](COC[C@H](O)CN2Cc2cccc(F)c2)O1)NCc1cccc(F)c1	none (no result: PvdQ acylase, PDI turbidity, Rtt109 Vps75, Efflux pump mplx)
Cc1ccc(S(=O)(=O)Nc2ccc3c(c2)C(=O)N([C@@H](C)CO)C[C@@H](C)[C@H](CN(C)Cc2ccc(C(F)(F)F)cc2)OCCCC[C@@H](C)O3)cc1	none (no result: PvdQ acylase, PDI turbidity, Rtt109 Vps75, Efflux pump mplx)
N#CC(c1ccccc1)c1cccc(Cl)n1 (stereo not given)	PvdQ acylase 103
CC(=O)c1cccc(S(=O)(=O)N2CCC(C(=O)O)(c3ccccc3)CC2)c1	none
O=C(CN1C(=O)C2C3C=CC(C4CC34)C2C1=O)Oc1ccccc1 (stereo not given)	PvdQ acylase 34
COc1ccc2c3c([nH]c2c1)[C@@H](CO)N(Cc1nccs1)CC31CCN(C(=O)C2CC2)CC1	none (no result: PvdQ acylase, PDI turbidity, Rtt109 Vps75, Efflux pump mplx)
CC(=O)Oc1cc2c(cc1Cl)C1(CC(c3ccccc3Cl)O2)CC(C)(C)NC(=S)N1 (stereo not given)	Efflux pump mplx 114 (no result: ERp5 block)
C[C@@H]1CN([C@@H](C)CO)C(=O)Cc2cc(NC(=O)NC3CCCCC3)ccc2O[C@H]1CN(C)CC1CC1	none (no result: PvdQ acylase, PDI turbidity, Rtt109 Vps75, Efflux pump mplx)
COCC(=O)N(C)C[C@@H]1Oc2cc(C#CC(C)(C)O)ccc2S(=O)(=O)N([C@H](C)CO)C[C@@H]1C	ERp5 block 61 (no result: PvdQ acylase, PDI turbidity, Rtt109 Vps75, Efflux pump mplx)
COc1ccc(N2CCN(CC(=O)Nc3ccc(-n4cnnn4)cc3)CC2)cc1	none (no result: ERp5 block)
CC(=O)c1cccc(S(=O)(=O)N2CCC(C(=O)O)CC2)c1	Rtt109 Vps75 58
Cc1ccccc1C(=O)NCCNC(=O)c1ccco1	Rtt109 Vps75 51
O=C(C1CC1)N1C[C@@H]2N[C@H](C1)C2c1ccc(-c2ccccc2F)cc1 (stereo not given in full)	none (no result: PvdQ acylase, PDI turbidity, Rtt109 Vps75, Efflux pump mplx)
Cc1ccc(S(=O)(=O)Nc2ccc(O)c3cccnc23)cc1	Rtt109 Vps75 128
CC(C)C[C@@H](CN1CCC[C@@H]1CN1C(=O)C(=O)NC[C@@H]1Cc1ccccc1)N1C[C@H](Cc2ccc(O)cc2)N(CCc2ccccc2)C(=O)C1=O	PDI turbidity 48 (no result: Efflux pump mplx)
O=c1cc(Nc2cccc(Br)c2)[nH]c(=O)[nH]1	ERp5 block inconclusive
C[C@H]1CCCCO[C@@H](CN(C)C(=O)Cc2ccccc2)[C@@H](C)CN([C@@H](C)CO)C(=O)c2cc(NC(=O)c3ccncc3)ccc2O1	none (no result: PvdQ acylase, PDI turbidity, Rtt109 Vps75, Efflux pump mplx)
Cc1cc(C)c(-n2nnnc2SCC(=O)c2cccs2)c(C)c1	Rtt109 Vps75 60
CN(Cc1cc([N+](=O)[O-])c2cccnc2c1O)C1CCCCC1	Efflux pump mplx 8.2 (no result: PvdQ acylase, PDI turbidity, Rtt109 Vps75, ERp5 block)
CO[C@@H]1CN(C)C(=O)c2cc(NC(=O)CC(F)(F)F)ccc2OC[C@@H](C)N(C(=O)C2CCCC2)C[C@H]1C	none (no result: PvdQ acylase, PDI turbidity, Rtt109 Vps75, Efflux pump mplx)
Cc1cc(NC(=O)c2cc([N+](=O)[O-])ccc2Cl)no1	PvdQ acylase 88
COC(=O)C1CCN(C2CC(=O)N(c3cc(C)cc(C)c3)C2=O)CC1 (stereo not given)	PvdQ acylase 36
C[C@@H]1CN([C@H](C)CO)C(=O)c2cc(C#Cc3ccccn3)cnc2O[C@H]1CN(C)Cc1ccncc1	none (no result: PvdQ acylase, PDI turbidity, Rtt109 Vps75, Efflux pump mplx)
Cc1cc(NC(=O)c2c(F)c(F)c(F)c(F)c2F)no1	PvdQ acylase 63 (no result: ERp5 block)
COc1ccc2c3c(n(C)c2c1)[C@@H](CO)NCC31CN(C(=O)Nc2ccc(F)cc2F)C1	none (no result: PvdQ acylase, PDI turbidity, Rtt109 Vps75, Efflux pump mplx)
CCCCCCCCCCCCCCCCn1cc[n+](CC(C)=O)c1	Rtt109 Vps75 112 (no result: Efflux pump mplx, ERp5 block)
Cc1cc(NC(=O)c2ccc([N+](=O)[O-])cc2)no1	none
CS(=O)(=O)N1CC2(C1)[C@@H](c1ccccc1)[C@@H](CO)N2Cc1ccc(F)cc1	none (no result: PvdQ acylase, PDI turbidity, Rtt109 Vps75, Efflux pump mplx)
COC(=O)C[C@@H]1CC[C@H]2[C@H](COc3ccc(NS(=O)(=O)c4ccc(F)cc4)cc3C(=O)N2C)O1	none (no result: PvdQ acylase, PDI turbidity, Rtt109 Vps75, Efflux pump mplx)
CC1CCN(Cc2c(O)ccc3c2O/C(=C\c2ccco2)C3=O)CC1	none (no result: ERp5 block)
COc1cc(C2NC(=O)C(C#N)=C(Nc3cccc(C)c3)S2)ccc1O (stereo not given)	Rtt109 Vps75 147
COc1ccccc1C(C#N)c1cccc(Cl)n1 (stereo not given)	PvdQ acylase 116
O=C1NC[C@H](Cc2ccc(O)cc2)N(CC2CCCCC2)C1=O	PDI turbidity 34
CC(C)CC#Cc1ccc2c(c1)O[C@@H](CN(C)C(=O)c1ccccn1)[C@@H](C)CN([C@@H](C)CO)S2(=O)=O	ERp5 block 45 (no result: PvdQ acylase, PDI turbidity, Rtt109 Vps75, Efflux pump mplx)
CCN1C(=O)CC(N2CCC(C(=O)OC)CC2)C1=O (stereo not given)	none (no result: ERp5 block)
Cc1c(O)ccc2c(CN3CCN(C/C=C/c4ccccc4)CC3)cc(=O)oc12	PDI turbidity 44
COc1ccc(/C=C2/SC(=O)N(NS(=O)(=O)c3ccccc3)C2=S)cc1OC	Rtt109 Vps75 79
C[C@H](CO)N1C[C@H](C)[C@@H](CN(C)S(=O)(=O)c2ccc(Oc3ccccc3)cc2)OCc2cnnn2CCCC1=O	ERp5 block 89! (no result: PvdQ acylase, Rtt109 Vps75, Efflux pump mplx)
Cc1cc(NC(=O)c2cc(Cl)ccc2Cl)no1	PvdQ acylase 75 (no result: ERp5 block)
CN(C)c1ccc(C(C#N)c2ccccc2)nn1 (stereo not given)	none
O=C1C2C3C=CC(C4CC34)C2C(=O)N1CCc1ccccc1 (stereo not given)	none (no result: ERp5 block)
COc1ccc(CN(C)C[C@H]2Oc3ccc(NS(=O)(=O)c4c(C)noc4C)cc3C(=O)N([C@H](C)CO)C[C@H]2C)cc1	none (no result: PvdQ acylase, PDI turbidity, Rtt109 Vps75, Efflux pump mplx)
CO[C@H]1CN(C)C(=O)c2cc(NC(=O)CC(F)(F)F)ccc2OC[C@H](C)N(C(=O)C2CC2)C[C@@H]1C	ERp5 block 42 (no result: PvdQ acylase, PDI turbidity, Rtt109 Vps75, Efflux pump mplx)
CCN1[C@@H]2c3ccc(C4=CCCC4)c(=O)n3C[C@@H]2[C@@H](CO)[C@@H]1C(=O)NCCc1ccccc1	none (no result: PvdQ acylase, PDI turbidity, Rtt109 Vps75, Efflux pump mplx)
COc1ccc(NC(=O)CN(C)C(=O)/C=C/c2cn(-c3ccccc3)nc2-c2ccc(F)cc2)cc1	none (no result: Rtt109 Vps75)
C[C@@H]1CN([C@@H](C)CO)C(=O)c2cc(NS(=O)(=O)c3ccc(F)cc3)ccc2O[C@@H](C)CCCCO[C@@H]1CN(C)C(=O)Nc1cccc2ccccc12	none (no result: PvdQ acylase, PDI turbidity, Rtt109 Vps75, Efflux pump mplx)
CO[C@H](CN(C)C(=O)Nc1ccc(C(F)(F)F)cc1)[C@H](C)CN(Cc1ccccc1Cl)[C@H](C)CO	none (no result: PvdQ acylase, PDI turbidity, Rtt109 Vps75, Efflux pump mplx)
CCCNC(=O)N1CC2(CCN(S(=O)(=O)c3cccc(OC)c3)CC2)c2c(n(C)c3cc(OC)ccc23)[C@@H]1CO	none (no result: PvdQ acylase, PDI turbidity, Rtt109 Vps75, Efflux pump mplx)

Bioassay records as filed in PubChem.
